From PubChem
An excerpt weighted towards active compounds, which were near 5.4% of everything screened.
CSC inhib = cancer stem cell inhibition | cancer stem cell-like cells viability, luminescence | inhibition, % at 7.5 µM | actives 1.1% (n = 300,000) | AID 2717; in the data active = inhibition above about 75%; tested in HMLE shEcad cells
Mdm2-MdmX inh = inhibitors of human Mdm2/MdmX interaction; inhibition, % at 8 µM; actives 3% (n = 330,000); O15151+Q00987; AID 485346; SaOS-2 split-luciferase Mdm2/MdmX complementation, luminescence;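 active = inhibition of at least 50% at 8 µM in the primary screen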
Target sequence (O15151 whole entry, looked up): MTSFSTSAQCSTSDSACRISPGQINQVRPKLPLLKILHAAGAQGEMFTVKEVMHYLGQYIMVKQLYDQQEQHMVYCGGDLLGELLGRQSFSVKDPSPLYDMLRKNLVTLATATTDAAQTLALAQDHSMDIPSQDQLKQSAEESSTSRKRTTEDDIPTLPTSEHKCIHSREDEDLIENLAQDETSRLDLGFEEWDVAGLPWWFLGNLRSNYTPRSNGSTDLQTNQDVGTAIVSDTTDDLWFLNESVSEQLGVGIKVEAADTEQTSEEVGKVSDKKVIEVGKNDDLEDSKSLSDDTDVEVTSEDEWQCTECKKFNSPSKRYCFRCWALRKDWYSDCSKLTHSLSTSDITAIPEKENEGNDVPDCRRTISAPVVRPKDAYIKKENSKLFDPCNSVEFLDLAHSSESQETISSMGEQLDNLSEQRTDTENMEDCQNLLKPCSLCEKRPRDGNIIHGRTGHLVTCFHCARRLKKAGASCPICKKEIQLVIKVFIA
Target sequence (Q00987 whole entry, looked up): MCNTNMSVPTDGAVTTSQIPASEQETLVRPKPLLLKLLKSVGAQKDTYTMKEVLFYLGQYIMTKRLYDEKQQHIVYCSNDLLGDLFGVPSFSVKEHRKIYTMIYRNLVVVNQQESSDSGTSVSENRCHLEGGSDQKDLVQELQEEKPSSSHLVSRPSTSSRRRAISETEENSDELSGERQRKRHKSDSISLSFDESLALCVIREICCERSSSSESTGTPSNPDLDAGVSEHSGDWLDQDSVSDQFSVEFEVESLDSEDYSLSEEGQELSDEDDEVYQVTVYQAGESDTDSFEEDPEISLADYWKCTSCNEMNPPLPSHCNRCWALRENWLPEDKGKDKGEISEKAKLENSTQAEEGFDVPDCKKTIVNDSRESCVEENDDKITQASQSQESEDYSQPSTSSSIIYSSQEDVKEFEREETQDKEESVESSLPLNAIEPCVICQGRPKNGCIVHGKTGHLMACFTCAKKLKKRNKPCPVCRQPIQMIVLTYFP
Calb FLC = affects C. albicans growth with fluconazole | C. albicans CaCi-2 (fluconazole-resistant clinical isolate) + fluconazole, Alamar Blue growth, 48 h | growth inhibition, % (test concentration not listed) | actives 0.57% (n = 300,000) | AID 1979;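 active = growth inhibition above about 58% in most replicates, limit read from the data, passing the limit was not always enough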;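 also: all wells also contain fluconazole at 8 µg/ml as a sub-toxic cotreatment; 0% = median of DMSO wells and 100% = median of geldanamycin control wells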
MPTP block = blocks calcium-induced mitochondrial swelling; isolated mouse mitochondria, Ca2+ swelling absorbance, 30 min; inhibition, % at 10 µM; actives 1.4% (n = 360,000); AID 602449;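 active = inhibition of 50% or more, scaled per plate between neutral and stimulator controls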;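 also: 0% = DMSO wells given calcium and 100% = 1 mM EGTA wells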
SKKanGAS inh = SKKanGAS growth inhibition. S. pyogenes SKKanGAS, kanamycin growth, BacTiter-Glo, 6 h. inhibition, % at 7.5 µM. actives 1.3% (n = 300,000). AID 1662;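 active = mean replicate score, as percent of positive control median, at least 50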;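 also: strain carries kanamycin resistance gene driven by streptokinase promoter and grows in 40 µg/ml kanamycin; loss of luminescence reflects streptokinase promoter inhibition or plain growth inhibition; 0% = median of DMSO wells and 100% = positive control at its reference dose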
Beta apoptosis = blocks beta cell apoptosis. INS-1E cytokine-induced death, ATP luminescence, 48 h; percent of positive-control rescue, neutral wells zero. protection from apoptosis, % (concentration not given with the values). actives 0.8% (n = 300,000). AID 435005;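 active = Every replicate reaches about 75%, or at least half do and their mean reaches it too, limit read from the data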;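 also: 0% = cytokine-treated negative control wells and 100% = positive control rescue; higher means more ATP so stronger rescue from cytokine killing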
Active calls of the source: *; ? = inconclusive; · = no result given.

SMILES	CSC inhib	Mdm2-MdmX inh	Calb FLC	MPTP block	SKKanGAS inh	Beta apoptosis
CN(/N=C/c1ccc(Cl)cc1Cl)c1ncc(Cl)cc1C(F)(F)F	7	21	-10	-1	76*	4
Nc1nc(-c2ccccc2)[nH]c(=O)c1N	-9	15	-9	0	3	-4
Oc1c(Cl)cc(Cl)cc1C=Nc1ccc2c(c1)OCCO2	-7	36	-29	3	5	-3
O=Nc1c(O)n(Cc2cccc(C(F)(F)F)c2)c2ccccc12	10	36	117*	8	-8	-1
CCCC(CCC)C(=O)NCCN1CCOCC1	1	6	0	-2	1	-7
COc1ccc(-c2cc(-c3c(O)c(OC)c4occc4c3OC)[nH]n2)cc1	28	37	102*	12	36	·
CCN(c1ccccc1)S(=O)(=O)c1ccc(C(=O)Nc2nnc(-c3ccco3)o2)cc1	87*	42	?	0	63*	1
Oc1ccc(-c2c(-c3ccsc3)sc3ccccc23)cc1	4	-1	-28	2	108*	-5
S=c1[nH]nc(-c2cccs2)n1/N=C/c1cn(-c2ccccc2)nc1-c1ccccc1	25	7	16	1	75*	·
CC(C)(C)c1ccc(CN(Cc2ccco2)Cc2nnnn2C2CCCC2)cc1	-4	33	11	2	51*	22
Cc1c(C(=O)Nc2ccc3c(c2)OCCO3)sc2nc(-c3ccccc3)cn12	-11	49	-5	9	70*	49
CC(C)c1ccc(C2=C(O)c3ccccc3C(=O)C2=O)cc1	46	-22	99*	4	11	-6
Cc1cc(C)n2nc(SCc3ccc(C#N)cc3)nc2n1	-8	-4	4	1	0	-3
COc1ccc(CN(C)C(=O)CCNS(=O)(=O)c2ccccc2)c(OC)c1	·	·	·	1	·	·
CCc1nnc(NC(=O)c2nc(Cl)ccc2Cl)s1	-23	8	4	2	1	-4
COc1ccc(C2CC(=O)c3c(C)nc(N4CCN(Cc5ccccc5)CC4)nc3C2)cc1OC (configuration not stated)	28	25	9	11	13	9
O=C(Nc1ccc2c(c1)CCC2)c1cc(S(=O)(=O)Nc2ccc(F)cc2)c(Cl)cc1Cl	109*	45	7	25	103*	6
O=C(Nc1cccc(-c2ccc(N3CCOCC3)nn2)c1)c1ccccc1Cl	·	-51	9	-2	50*	-3
CCN(CC)c1ccc(/C=C/C(=O)c2cccnc2)cc1	-5	-29	93*	0	-2	-1
COc1ccc(CNCC(O)COc2ccc(C(C)(C)c3ccccc3)cc2)cc1 (configuration not stated)	109*	38	8	6	5	15
CC(=O)Nc1ccc(OCC(O)Cn2c3ccccc3c3ccccc32)c(C)c1 (configuration not stated)	78*	49	-14	2	11	10
O=[N+]([O-])c1cccc(/C=N/n2cnnc2)c1	-1	28	-4	1	-8	82*
c1ccc2c(c1)ncn2Cc1nnc2sc(-c3ccc4c(c3)OCO4)nn12	-1	1	6	0	-5	2
O=C(NC1=C(Nc2ccc(Cl)cc2)C(=O)c2ccccc2C1=O)c1ccccc1	42	22	3	5	42	117*
Clc1ccc(-c2csc(N3CCCCCC3)n2)cc1	14	-7	-6	1	54*	8
SMILES	CSC inhib	Mdm2-MdmX inh	Calb FLC	MPTP block	SKKanGAS inh	Beta apoptosis
O=C(Cc1ccccc1)NCC(=O)OCC(=O)c1ccc([N+](=O)[O-])cc1	-14	11	10	0	-9	4
NC(=O)N1CCC2(CC1)NC(=O)N(c1ccccc1)N2	-3	11	109*	-2	7	2
Oc1ccccc1N=Nc1ccccc1O	·	·	94*	4	59*	·
COc1cc(OC)c2c(-c3ccccc3)cc(=O)oc2c1C(CCN1CCN(c2ccccc2)CC1)c1ccc(N(C)C)cc1 (configuration not stated)	-6	15	-20	5	14	1
C/C(=N\NC(=O)c1ccccc1NC(=O)c1ccc(Cl)cc1)c1ccncc1	136*	-117	2	2	76*	102*
CCCCn1c(SCC(=O)Nc2cccc(OC)c2)nc2ccc(N3CCOCC3)cc2c1=O	39	2	96*	2	26	-4
CCC(C)Sc1ccc(-c2nc3ccccn3c2NCc2ccccc2)cc1OC (configuration not stated)	54	23	·	2	·	8
CCN(CC)C(NC(=O)Cc1ccccc1)C(Cl)(Cl)Cl (configuration not stated)	·	32	-4	-1	-2	-3
Cc1ccc(C2=C(O)c3ccccc3C(=O)C2=O)cc1	-2	20	27	0	42	·
Cc1cc(Cl)ccc1NNC(=O)c1c(C)noc1C	?	12	82*	1	-7	-8
COc1ccc(C2=Nn3c(nnc3-c3ccccc3OC)SC2)cc1OC	-3	·	20	0	3	22
CS(=O)(=O)N1CCN(c2ccccc2NC(=O)c2cccnc2Cl)CC1	2	-17	4	-2	-13	-2
O=C(N/N=C/c1ccc(Sc2nc3ccccc3[nH]2)o1)c1ccncc1	-15	-14	-3	26	-7	4
CC(C)(C)c1cc(C(=O)NNc2cccc(Cl)c2)n(Cc2ccccc2)n1	128*	17	-6	30	32	23
CCCCOc1ccccc1C(=O)NNC(=S)NC(=O)c1ccccc1[N+](=O)[O-]	20	42	103*	6	77*	67
CCN(CC)CCCNc1nc(N)c([N+](=O)[O-])c(N2CCCCCC2)n1	-5	-6	-5	0	66*	-8
CC(=O)NC1=NC(=O)/C(=C/c2cc(C)n(-c3ccc(NC(C)=O)cc3)c2C)S1	·	-8	-5	1	79*	3
CCOC(=O)Cn1c(=O)oc2cc(S(=O)(=O)N3CCN(C(=O)OCC)CC3)ccc21	8	10	12	0	-1	2
CC1=C(C(=O)OCc2ccccc2)N2C(=O)[C@@H](NC(=O)COc3ccccc3)[C@H]2SC1	9	8	18	-2	4	-4
O=[N+]([O-])c1ccc(N2CCN(C(=S)NCc3ccc(Cl)cc3)CC2)cc1	6	21	-5	30	22	96*
CCOC(=O)c1sc(=NC(=O)c2ccco2)n(C)c1C	-3	-57	106*	-1	·	2
COc1ccccc1-c1cnn2c(NCCc3ccccc3)cc(C)nc12	10	-30	12	0	3	-1
Cn1c(N2CCOCC2)cc(=O)n(C)c1=O	-10	11	-2	1	-2	2
